Experimental data reported in PubChem BioAssay.
Where “and” joins values, the source holds several entries; their conditions need not be identical. Equal entries are not always repeated. Inconclusive results are not listed. Calls of active or inactive are those of the source. Cut-off read from the data, not from the text of the source, unless noted: active = inhibition above about 80%; inactive = the rest.

Legend:
[1] = growth inhibition of DIPG glioma cells, dose response, cell-based, SU-DIPG-XIII, MIPE5.0, CellTiter-Glo, qHTS (AID 1347064; cut-off not given, nearly all actives have AC50 up to about 23 µM); conditions: SU-DIPG-XIII viability, CellTiter-Glo ATP luminescence
[2] = LFS_MB_1R medulloblastoma cell growth inhibition, synergistic combos for chromothripsis tumors, cisplatin or BGB combos (AID 1671452); conditions: LFS_MB_1R medulloblastoma cells, stronger effect = higher value;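 note: cells exposed for 96 hours before readout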
[3] = CRL2098 osteosarcoma cell growth inhibition, synergistic combos for chromothripsis tumors, BGB or cisplatin IC20 combos (AID 1671454); conditions: CRL2098 osteosarcoma cells, drug combinations, stronger effect = higher value;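 note: cells exposed for 96 h before readout; 0% = vehicle DMSO and 100% = killing by high DMSO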
[4] = HD-MB03 medulloblastoma cell growth inhibition, synergistic combos for chromothripsis tumors, BGB or cisplatin IC20 combos (AID 1671455; in the data active = inhibition above about 83%;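 note: 0% = vehicle DMSO and 100% = high DMSO as cytotoxic control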); conditions: HD-MB03 medulloblastoma cells, stronger effect = higher value
[5] = UWB1.289 ovarian carcinoma cell growth inhibition, synergistic combos for chromothripsis tumors, BGB or cisplatin combos (AID 1671456); conditions: UWB1.289 ovarian carcinoma cells, stronger effect = higher value;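 note: cells exposed to compound for four days; 0% = vehicle DMSO and 100% = killing by high DMSO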
[6] = LFS_MB_2R medulloblastoma cell growth inhibition, synergistic combos for chromothripsis tumors, cisplatin combos (AID 1671457); conditions: LFS_MB_2R medulloblastoma cells, stronger effect = higher value;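 note: cells exposed to compound for four days before readout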
[7] = MDA-MB-436 breast carcinoma cell growth inhibition, synergistic combos for chromothripsis tumors, BGB or cisplatin combos (AID 1671458; call rule not given here;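 note: cells exposed for 96 hours; 0% = vehicle DMSO and 100% = killing by high DMSO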); conditions: MDA-MB-436 breast carcinoma growth inhibition, drug combinations, stronger effect = higher value
[8] = UWB1.289_BRCA1 ovarian cancer growth, cell-based, BGB or cisplatin combinations (AID 1671459); conditions: UWB1.289 BRCA1 ovarian carcinoma, drug combinations, stronger effect = higher value
[9] = human astrocyte viability loss, single and combined drugs, cytotoxicity control for chromothriptic childhood tumor combination screen, cell-based, BGB or cisplatin IC20 combos (AID 1671460); conditions: Human astrocytes, drug combinations, stronger effect = higher value;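 note: cells exposed to compounds for 96 hours before viability readout; 0% = vehicle and 100% = killing control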
[10] = growth inhibition of BT084 medulloblastoma cells, cell-based, ICGC_MB145, cisplatin and BGB IC40 combos (AID 1671461); conditions: drug combinations, stronger effect = higher value;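 note: cells exposed to drugs for 96 hours; 0% = vehicle DMSO and 100% = high DMSO full killing control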
[11] = growth inhibition of RCMB18 medulloblastoma cells, cell-based, cisplatin and BGB IC40 combos (AID 1671462); conditions: stronger effect = higher value;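 note: cells exposed to compound for four days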
[12] = growth inhibition of CRL1545 osteosarcoma cells, cell-based, cisplatin and BGB IC20 combos (AID 1671464); conditions: stronger effect = higher value;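 note: cells exposed to compound for 96 hours before readout; 0% = vehicle DMSO and 100% = high DMSO killing control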
[13] = system: Neuropilin-2 / VEGF-C interaction (human); assay: inhibitors of NRP2–VEGF-C binding, biochemical, microplate binding format, z-score (AID 743281; call rule not given here); conditions: microplate NRP2/VEGF-C binding assay; stronger effect = lower value
[14] = inhibitors of Cryptococcus chitosan production, flow cytometry, Cibacron Brilliant Red staining (AID 1347148; call rule not given here;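 note: compound exposure lasted three days at 37 degrees C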); conditions: Cryptococcus neoformans chitosan, stronger effect = lower value; at 10 µM unless noted
[15] = protection against mutant huntingtin cytotoxicity, PC12 cells, LDH release (AID 1610); conditions: PC12 mutant huntingtin toxicity, final LDH at 4 uM, stronger effect = lower value
[16] = growth inhibition of DIPG glioma cells, dose response, cell-based, SU-DIPG-IV, MIPE4.0, CellTiter-Glo, qHTS (AID 1347063; cut-off not given, nearly all actives have AC50 up to about 30 µM;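 note: compound exposure lasted 48 hours before the viability readout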); conditions: SU-DIPG-IV viability, CellTiter-Glo ATP luminescence
[17] = measured here: combination with BGB IC40, at 0.05 µM
[18] = measured here: combination with cisplatin, at 0.5 µM
[19] = measured here: combination with cisplatin, at 5 µM
[20] = measured here: combination with BGB at IC20, at 0.5 µM
[21] = measured here: combination with cisplatin at IC20, at 0.5 µM
[22] = measured here: combo with BGB at IC20, at 0.5 µM
[23] = measured here: combo with cisplatin at IC20, at 0.5 µM
[24] = measured here: inhibition with BGB combination, at 0.05 µM
[25] = measured here: inhibition with cisplatin combination, at 0.05 µM
[26] = measured here: BGB combination, at 0.5 µM
[27] = measured here: BGB combination, at 5 µM
[28] = measured here: cisplatin combination, at 0.5 µM
[29] = measured here: cisplatin combination, at 5 µM
[30] = BGB combination, concentration series, at 5 µM
[31] = cisplatin combination, concentration series, at 5 µM
[32] = measured here: combo with BGB IC20, at 0.5 µM
[33] = measured here: combo with cisplatin IC20, at 0.5 µM
[34] = cisplatin combination, at 0.5 µM
[35] = measured here: BGB IC40 combination 0.05 uM, at 0.05 µM
[36] = measured here: BGB IC40 combination, at 0.05 µM
[37] = measured here: with BGB IC20 combination, at 0.5 µM
[38] = measured here: with cisplatin IC20 combination, at 0.5 µM

SMILES: O=P1(NCCCl)OCCCN1CCCl (centres undefined)
- outcome [1]: inactive
- inhibition ([2]; at 0.5 µM): -28.1% (inactive) and -35.8% (inactive)
- inhibition [2, 17]: 3.69% and -53.3%
- inhibition [2, 18]: -0.682% and -78.4%
- inhibition [2, 19]: -35.6% and -67.8%
- inhibition ([3]; at 0.5 µM): -54.7% (inactive) and -66.2% (inactive)
- inhibition [3, 20]: -36.5% and -70.3%
- inhibition [3, 21]: -76.6% and -81.7%
- inhibition ([4]; at 0.5 µM): -1.59% (inactive) and -13.1% (inactive)
- inhibition [4, 22]: -0.444% and -33.2%
- inhibition [4, 23]: -1.58% and -14.4%
- inhibition ([5]; at 0.5 µM): -7.68% (inactive) and -24.2% (inactive)
- inhibition [5, 24]: -37.9% and -17.6%
- inhibition [5, 25]: -13.2% and -26.4%
- inhibition ([6]; at 0.5 µM): -24.9% (inactive) and -21% (inactive)
- inhibition [6, 18]: -18.4% and -33%
- inhibition [6, 19]: -20.4% and -22.6%
- inhibition ([7]; at 0.5 µM): -32.5% (inactive) and -17.3% (inactive)
- inhibition [7, 26]: -44.8% and -19%
- inhibition [7, 27]: -38% and -30.9%
- inhibition [7, 28]: -35.4% and -19.9%
- inhibition [7, 29]: -21.1% and -24.7%
- inhibition [8, 30]: -15.7% and -7.29%
- inhibition ([8]; at 0.5 µM): -18.2% (inactive) and -23.7% (inactive)
- inhibition [8, 31]: -10.3% and -29.5%
- inhibition ([9]; at 0.5 µM): -8.49% (inactive) and 1.06% (inactive)
- inhibition [9, 32]: -4.33% and 4.18%
- inhibition [9, 33]: -7.61% and -5.83%
- inhibition ([10]; at 0.5 µM): -13.2% (inactive) and -8.24% (inactive)
- inhibition [10, 34]: -6.37% and -25.6%
- inhibition ([10]; cisplatin combination, at 5 µM): -50% and -9.28%
- inhibition [10, 35]: 1.93% and -27.2%
- inhibition ([10]; single agent, at 5 µM): -32% and -16.6%
- inhibition ([11]; at 0.5 µM): -14.3% (inactive) and -7.44% (inactive)
- inhibition ([11]; cisplatin combo, at 5 µM): -2.4% and -9.06%
- inhibition [11, 36]: -18.8% and -23%
- inhibition [11, 18]: -12.5% and 2.1%
- inhibition ([11]; single agent, at 5 µM): -33% and -28.9%
- inhibition ([12]; at 0.5 µM): -45.1% (inactive) and -50.6% (inactive)
- inhibition [12, 37]: -3.77% and -48%
- inhibition [12, 38]: -65.8% and -54.4%
- inhibition ([12]; single agent, at 0.05 µM): -16.2% and -50%
- inhibition ([12]; single agent, at 5 µM): 2.18% and -61%

SMILES: NC1=NC(=O)C(c2ccccc2)O1 (centres undefined)
- z-score [13]: -1.08 (inactive)

SMILES: N#Cc1nn(-c2c(Cl)cc(C(F)(F)F)cc2Cl)c(N)c1S(=O)C(F)(F)F (centres undefined)
- fold fluorescence [14]: 4.35 [at 114.4 µM] (inactive)

SMILES: c1ccc2c(c1)Nc1ccccc1S2
- z-score [13]: 0.0903 (inactive)

SMILES: CN1C(=O)CN=C(c2ccccc2)c2cc([N+](=O)[O-])ccc21
- z-score [13]: -0.553 (inactive)

SMILES: CN[C@@H]1C[C@@H](c2ccc(Cl)c(Cl)c2)c2ccccc21
- z-score [13]: 0.266 (inactive)

SMILES: Oc1cccc2cccnc12
- normalised LDH release [15]: 1

SMILES: CCN(CC)CCOC(=O)C(O)(c1ccccc1)c1ccccc1
- z-score [13]: 0.28 (inactive)

SMILES: C[N+]1(CCC(C(N)=O)(c2ccccc2)c2ccccc2)CCCCC1
- z-score [13]: -0.188 (inactive)

SMILES: Cc1cccc(C)c1NC(=O)CN1CCCC1=O
- outcome [16]: inactive
- outcome [1]: inactive

SMILES: Cn1c(CCCC(=O)O)nc2cc(N(CCCl)CCCl)ccc21
- outcome [1]: inactive
- inhibition ([2]; at 0.5 µM): -36.7% (inactive)
- inhibition [2, 17]: -23.8%
- inhibition [2, 18]: -14.3%
- inhibition [2, 19]: -23.5%
- inhibition ([3]; at 0.5 µM): -98.8% (inactive)
- inhibition [3, 20]: -103%
- inhibition [3, 21]: -129%
- inhibition ([4]; at 0.5 µM): -13.4% (inactive)
- inhibition [4, 22]: -11.1%
- inhibition [4, 23]: -20.4%
- inhibition ([5]; at 0.5 µM): -2.34% (inactive)
- inhibition [5, 24]: -13.2%
- inhibition [5, 25]: -10.4%
- inhibition ([6]; at 0.5 µM): -14.6% (inactive)
- inhibition [6, 18]: -2.61%
- inhibition [6, 19]: -14.7%
- inhibition ([7]; at 0.5 µM): -25.9% (inactive)
- inhibition [7, 26]: -33%
- inhibition [7, 27]: -23.4%
- inhibition [7, 28]: -31%
- inhibition [7, 29]: -8.45%
- inhibition [8, 30]: -2.78%
- inhibition ([8]; at 0.5 µM): -6.91% (inactive)
- inhibition [8, 31]: -6.97%
- inhibition ([9]; at 0.5 µM): -9.57% (inactive)
- inhibition [9, 32]: -2.95%
- inhibition [9, 33]: -20%
- inhibition ([10]; at 0.5 µM): -12.4% (inactive)
- inhibition [10, 34]: -15.3%
- inhibition ([10]; cisplatin combination, at 5 µM): -29.8%
- inhibition [10, 35]: -6.48%
- inhibition ([10]; single agent, at 5 µM): -11.8%
- inhibition ([11]; at 0.5 µM): -2.17% (inactive)
- inhibition ([11]; cisplatin combo, at 5 µM): -2.69%
- inhibition [11, 36]: 14.5%
- inhibition [11, 18]: 15.5%
- inhibition ([11]; single agent, at 5 µM): -39.8%
- inhibition ([12]; at 0.5 µM): -50.3% (inactive)
- inhibition [12, 37]: -68.1%
- inhibition [12, 38]: -41.4%
- inhibition ([12]; single agent, at 0.05 µM): 2.56%
- inhibition ([12]; single agent, at 5 µM): -15.4%

SMILES: COc1ccc(C(=O)c2c(C)n(CCN3CCOCC3)c3ccccc23)cc1
- outcome [16]: inactive

SMILES: c1ccc(C2CC2)c(OCC2=NCCN2)c1
- fold fluorescence [14]: 4.38 [at 231.2 µM] (inactive)

SMILES: COC[C@@H](NC(C)=O)C(=O)NCc1ccccc1
- outcome [1]: inactive

SMILES: C#C[C@]1(O)C=C[C@H]2[C@@H]3CCC4=CC(=O)CC[C@@H]4[C@H]3CC[C@@]21CC
- outcome [16]: inactive
- outcome [1]: inactive

SMILES: CCCC[N+]1(C)[C@@H]2CC(OC(=O)[C@H](CO)c3ccccc3)C[C@H]1[C@@H]1O[C@@H]12 (some centres undefined)
- outcome [16]: inactive
- outcome [1]: inactive

SMILES: Fc1ccc(C(OCCN2CCN(CCCc3ccccc3)CC2)c2ccc(F)cc2)cc1
- AC50 [16]: 13.2 µM (active)

SMILES: NCC1(CC(=O)O)CCCCC1
- outcome [16]: inactive
- outcome [1]: inactive

SMILES: CCCCC/C=C\C/C=C\C/C=C\C/C=C\CCCC(=O)NCC(=O)O
- fold fluorescence [14]: 3.73 (inactive)

SMILES: C[C@]12CC[C@H](O)CC1=CC[C@@H]1[C@@H]2CC[C@]2(C)C(=O)CC[C@@H]12
- outcome [16]: inactive
- outcome [1]: inactive
